Measured values: PubChem BioAssay
Active and inactive are the calls of the source.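 How the source made its calls, unless noted: active means inhibition at or above 50% at 10 µM; inactive means inhibition below 50%.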

Assays:
[1] = inhibitors of TNFa-induced NFkB p65 translocation, primary screen, imaging, HUVEC, MLSMR starter and 10KST1 sets (AID 438;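 active means inhibition above 20% together with a positive visual image hit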;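 further: compound added about 3h40 before a 20 min TNFalpha stimulation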;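 on inhibition: signal is the nuclear over cytoplasmic p65 intensity ratio per well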); details: HUVEC TNFa-induced p65 nuclear translocation; cell count: measured here: nuclei count (cytotoxicity indicator), at 2.08 µM; inhibition: at 2 µM, stronger effect = higher value, 0% TNFa-plus-vehicle, 100% no-TNFa wells
[2] = reduction of polyQ htt aggregates in cells – imaging, exon1htt(103Q)mCFP cells, high-content imaging, primary screen (AID 483;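 active means visual image review flags a hit and inhibition of aggregation exceeds 20%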;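 further: compound exposure lasted 3 days before fixation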;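 on nuclei count: percent of the per-plate median nuclei count of sample wells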); details: exon1htt(103Q)mCFP cell line, aggregate imaging, at 2 µM; inhibition of aggregation: stronger effect = higher value; nuclei count: measured here: cell count, toxicity
[3] = endothelial E-selectin expression blockers – imaging, HUVEC, immunofluorescence, MLSMR starter and 10KST1 sets, primary screen (AID 487;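 active means visually confirmed hit in the image check and inhibition above 20%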;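 on inhibition: signal is fraction of cell area covered by stained E-selectin grains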;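 on nuclei count: 100% = median nuclei count of all wells on the same plate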); details: HUVEC TNFalpha-induced E-selectin immunofluorescence imaging, at 2 µM; inhibition: stronger effect = higher value; nuclei count: measured here: cell number, toxicity
[4] = target: Voltage-gated potassium channel subunit beta-2 (Rattus norvegicus) (UniProt P62483); assay: inhibitors of rat Kvbeta2 reductase activity – biochemical, NADPH fluorescence, primary screen (AID 622;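 active means fluorescence slope higher than the sample average by over 3 SD, cut at about -0.22 in these data, passing the limit was not always enough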;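 further: slope of raw intensity against log time taken from 70 to 1610 s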); details: recombinant KvBeta, 4-cyanobenzaldehyde reduction, at 10 µM, stronger effect = higher value
Voltage-gated potassium channel subunit beta-2 (Rattus norvegicus), sequence (P62483 whole entry, looked up): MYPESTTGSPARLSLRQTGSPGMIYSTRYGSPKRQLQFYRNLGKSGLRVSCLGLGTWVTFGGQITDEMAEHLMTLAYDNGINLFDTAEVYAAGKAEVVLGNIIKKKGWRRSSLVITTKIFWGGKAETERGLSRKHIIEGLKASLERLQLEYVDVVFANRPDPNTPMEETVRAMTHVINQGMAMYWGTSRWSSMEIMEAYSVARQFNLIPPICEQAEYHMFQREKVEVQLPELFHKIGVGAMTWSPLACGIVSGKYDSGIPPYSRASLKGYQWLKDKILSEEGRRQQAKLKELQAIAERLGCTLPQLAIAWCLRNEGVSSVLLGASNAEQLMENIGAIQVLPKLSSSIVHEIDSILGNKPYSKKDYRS

[5] = target: Voltage-gated potassium channel subunit beta-2 (Rattus norvegicus) (UniProt P62483); assay: enhancers of rat Kvbeta2 NADPH turnover – biochemical, NADPH fluorescence, primary screen (AID 623;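 active means NADPH fluorescence slope more negative than the mean of all samples by about 3 SD, 99.7% confidence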;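 further: fluorescence intensity change per second fitted from 20 to 320 s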); details: Recombinant KvBeta, NADPH fluorescence decrease slope, 10 min; at 10 µM; stronger effect = lower value
[6] = target: Alpha-2C adrenergic receptor (Homo sapiens) (UniProt P18825); assay: compounds altering alpha2C-coupled GIRK flux – cell-based, HEK293 alpha2C/GIRK1/2, thallium flux, primary screen (AID 624;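 active means fluorescence slope after compound addition differing from the mean of all screened samples at 99.7% confidence, in either direction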;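 further: slope of fluorescence ratio to pre-addition baseline per second over 15 to 24 s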); details: thallium flux BTC fluorescence, at 10 µM, actives lie on both sides
Alpha-2C adrenergic receptor (Homo sapiens), sequence (P18825 whole entry, looked up): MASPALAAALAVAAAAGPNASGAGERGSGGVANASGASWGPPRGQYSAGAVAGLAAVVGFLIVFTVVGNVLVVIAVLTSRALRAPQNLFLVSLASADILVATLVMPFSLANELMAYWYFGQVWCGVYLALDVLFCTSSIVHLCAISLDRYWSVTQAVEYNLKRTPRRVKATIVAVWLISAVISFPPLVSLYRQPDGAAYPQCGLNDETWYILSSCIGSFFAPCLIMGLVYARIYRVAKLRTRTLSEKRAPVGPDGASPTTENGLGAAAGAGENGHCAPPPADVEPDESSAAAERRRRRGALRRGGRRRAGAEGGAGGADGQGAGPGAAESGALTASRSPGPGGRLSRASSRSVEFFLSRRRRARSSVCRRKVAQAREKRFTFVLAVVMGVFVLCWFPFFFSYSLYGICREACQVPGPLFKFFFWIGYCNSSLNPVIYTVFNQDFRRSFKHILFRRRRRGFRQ

[7] = blockers of RIG-like receptor reporter activation – cell-based, Sendai virus stimulus, luciferase, 10K MLSCN set, TLR/RLR signaling modifier project, primary screen (AID 602276); details: HEK293 RL24 IRF3 luciferase reporter, at 10 µM, stronger effect = higher value;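 further: firefly luciferase from ISG56 promoter only with Renilla not read in this screen; 0% = Sendai virus plus DMSO and 100% = medium plus DMSO without virus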
[8] = TLR3 IRF3 reporter activation blockers – cell-based, poly I:C stimulus, luciferase, 10K MLSCN set, primary screen (AID 602277;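 active means inhibition of the reporter signal at or above 50%; inactive means inhibition below 50%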); details: HEK293-TLR3 RL24 IRF3 luciferase reporter, at 10 µM, stronger effect = higher value

Compound	cell count [1]	inhibition [1]	inhibition of aggregation [2]	nuclei count [2] [%]	inhibition [3]	nuclei count [3] [%]	fluorescence slope [4]	NADPH fluorescence slope [5]	slope [6]	inhibition [7]	inhibition [8]
CCN(CCCNS(=O)(=O)c1ccc2c(c1)oc(=O)n2C)c1cccc(C)c1	740	-0.6% (inactive)	-22.6% (inactive)	110	-21.3% (inactive)	102	-0.574 (inactive)	9.4e-07 (inactive)	0.00612 (inactive)	18.1% (inactive)	32.9% (inactive)
O=C1CCCCCN1CSc1nc2ccccc2s1	686	-17.2% (inactive)	-3.1% (inactive)	106	7.2% (inactive)	97.6	-0.433 (inactive)	-0.000138 (inactive)	0.00664 (inactive)	18.8% (inactive)	27.7% (inactive)
C/C=C/COC(=O)c1[nH]c2c(c1C)C(=O)CC(c1ccco1)C2 (stereo not drawn)	582	13.8% (inactive)	4.4% (inactive)	3.3	-141% (inactive)	97	-0.496 (inactive)	-1.1e-06 (inactive)	0.00708 (inactive)	25.7% (inactive)	82.7% (active)
CCCCOC(=O)CNc1nnc(SCC(=O)OCC)[nH]c1=O	659	-10.5% (inactive)	9.9% (inactive)	94.8	-32.4% (inactive)	110	-0.572 (inactive)	-7.9e-06 (inactive)	0.00508 (inactive)	2.96% (inactive)	-3.08% (inactive)
Cc1ccc(CCNC(=O)CC2Oc3ccc(C)cc3NC2=O)cc1 (stereo not drawn)	644	5.5% (inactive)	-11.9% (inactive)	105	-33.5% (inactive)	124	-0.558 (inactive)	1.2e-05 (inactive)	0.00676 (inactive)	-18.4% (inactive)	2.52% (inactive)
Cn1c(=O)[nH]c(=O)c2c1ncn2CCN1CCOCC1	696	-12.1% (inactive)	-10.8% (inactive)	107	-6.5% (inactive)	102	-0.512 (inactive)	1.1e-05 (inactive)	0.00632 (inactive)	8.85% (inactive)	16.4% (inactive)
COc1ccc(-n2c(SCC(=O)N3CCCCC3C)nnc2-c2cccnc2)cc1 (stereo not drawn)	584	-12.2% (inactive)	24.3% (inactive)	93.6	-23.2% (inactive)	103	-0.337 (inactive)	-5.2e-05 (inactive)	0.00523 (inactive)	6.12% (inactive)	9.8% (inactive)
CC(=O)NC(CCS(C)(=O)=O)C(=O)Nc1cc(C)on1 (stereo not drawn)	676	-2.9% (inactive)	26.2% (inactive)	62.5	-36.9% (inactive)	114	-0.533 (inactive)	2.6e-05 (inactive)	0.00682 (inactive)	25.9% (inactive)	7.35% (inactive)
CCOc1ncccc1C(=O)OCC(=O)N1CC(=O)Nc2ccccc21	371	2.2% (inactive)	-21.8% (inactive)	102	-9.8% (inactive)	111	-0.486 (inactive)	3.8e-06 (inactive)	0.00558 (inactive)	7.28% (inactive)	22.7% (inactive)
CCN(CCCNC(=O)CCNC(=O)Cn1ccc2ccccc2c1=O)c1ccccc1	393	4.5% (inactive)	-6.3% (inactive)	103	-106% (inactive)	118	-0.441 (inactive)	-8.2e-06 (inactive)	0.00588 (inactive)	-0.268% (inactive)	-15.2% (inactive)
COc1cccc(NC(=O)c2nc3nc(C)cc(C(F)F)n3n2)c1	641	-2.9% (inactive)	1.9% (inactive)	68.8	-34.9% (inactive)	96.6	-0.567 (inactive)	-5.2e-05 (inactive)	0.00736 (inactive)	3.8% (inactive)	4.85% (inactive)
CCOC(=O)c1ccc(NS(=O)(=O)c2ccc3c(c2)oc(=O)n3C)cc1	467	1.3% (inactive)	25.3% (inactive)	72.9	10.3% (inactive)	107	-0.602 (inactive)	-1.1e-05 (inactive)	0.00688 (inactive)	-7.08% (inactive)	14% (inactive)
O=C(COC(=O)c1cccc(S(=O)(=O)N2CCc3ccccc32)c1)NC1CCS(=O)(=O)C1 (stereo not drawn)	611	8.9% (inactive)	-6.2% (inactive)	125	-104% (inactive)	111	-0.283 (inactive)	-7.3e-05 (inactive)	0.00577 (inactive)	3.1% (inactive)	12.9% (inactive)
CC1CCN(C(=O)Cn2cc3c(n2)CCCC3)CC1	931	-1.8% (inactive)	-26% (inactive)	114	-6.8% (inactive)	89.8	-0.612 (inactive)	-7.4e-06 (inactive)	0.00712 (inactive)	-32.6% (inactive)	-60.8% (inactive)
CC(=O)c1ccc(-c2nc3ccccc3n2C)o1	365	4.7% (inactive)	-13.2% (inactive)	105	-11.8% (inactive)	108	-0.0212 (active)	5.6e-07 (inactive)	0.00571 (inactive)	-22.8% (inactive)	-73.6% (inactive)
Cc1cc(C)c2c(n1)nn1c(N3CCOCC3)cc(C)nc21	503	-6.3% (inactive)	5.7% (inactive)	81.9	-56.5% (inactive)	123	-0.0426 (active)	-2.7e-06 (inactive)	0.00599 (inactive)	2.18% (inactive)	3.21% (inactive)
CCCCCOC(=O)C1=C(C)N(C)C(=O)NC1c1cc(Br)c(O)c(OC)c1 (stereo not drawn)	563	-9.9% (inactive)	-39.7% (inactive)	105	25.8% (inactive)	105	-0.624 (inactive)	5.7e-06 (inactive)	0.0067 (inactive)	1.53% (inactive)	21.1% (inactive)
CSc1nc(C)cc(Oc2ccc(=O)n(C)n2)n1	380	-0.7% (inactive)	1.1% (inactive)	101	-30.2% (inactive)	109	-0.478 (inactive)	-4.2e-06 (inactive)	0.00506 (inactive)	1.26% (inactive)	22.5% (inactive)
CCN(CC)CCCN1C(=O)C(O)=C(C(=O)c2ccco2)C1c1ccc(C)o1 (stereo not drawn)	330	22.9% (inactive)	-17.3% (inactive)	106	-22.2% (inactive)	99.7	-0.607 (inactive)	-3.7e-05 (inactive)	0.00682 (inactive)	8.72% (inactive)	8.23% (inactive)
COc1ccccc1-n1c(=O)[nH]c2c(C(N)=O)nc(-c3cccnc3)nc21	679	-5.2% (inactive)	-20.4% (inactive)	101	-19.1% (inactive)	104	-0.516 (inactive)	-3.5e-06 (inactive)	0.00612 (inactive)	15.6% (inactive)	-10.2% (inactive)
CCOC(=O)C1CCCN(c2c(N3CCN(c4ccccn4)CC3)c(=O)c2=O)C1 (stereo not drawn)	631	6.9% (inactive)	11.3% (inactive)	98.8	-5.4% (inactive)	132	-0.503 (inactive)	-3.5e-05 (inactive)	0.00587 (inactive)	3.88% (inactive)	27.8% (inactive)
CC(Sc1nnnn1C)C(=O)Nc1ccc(Oc2ccccc2)cc1 (stereo not drawn)	354	0.5% (inactive)	-25.9% (inactive)	105	-72.3% (inactive)	125	-0.505 (inactive)	-2.8e-05 (inactive)	0.00778 (inactive)	-8.41% (inactive)	-9.23% (inactive)
O=c1[nH]c(N2CCCCC2)nc2c1CCCC2	581	0.9% (inactive)	5.9% (inactive)	107	9.4% (inactive)	102	-0.265 (inactive)	-2.4e-05 (inactive)	0.00576 (inactive)	17% (inactive)	12.8% (inactive)
CSc1nc2ccccc2c(=O)n1N	618	7.8% (inactive)	12.4% (inactive)	90.5	28.4% (inactive)	84.2	-0.404 (inactive)	-1.3e-05 (inactive)	0.00832 (inactive)	13% (inactive)	19% (inactive)
CCOC(=O)N1CCC(Nc2ncnc3c2cnn3-c2ccc(C)cc2C)CC1	684	-0.8% (inactive)	6.9% (inactive)	92.6	-36.3% (inactive)	124	-0.529 (inactive)	-4.5e-05 (inactive)	0.00533 (inactive)	3.02% (inactive)	-54.1% (inactive)
COC(=O)c1ccc(Cl)c(NC(C)=O)c1	367	1.8% (inactive)	-20.6% (inactive)	110	-48.4% (inactive)	78.5	-0.433 (inactive)	-4.1e-05 (inactive)	0.00415 (inactive)	4.64% (inactive)	34.3% (inactive)
NC(=O)c1sc2nc3c(c(-c4ccco4)c2c1N)CCC3	365	5.8% (inactive)	1.6% (inactive)	87.8	-32.2% (inactive)	121	-0.366 (inactive)	-6.5e-05 (inactive)	0.00352 (inactive)	16.4% (inactive)	-2.19% (inactive)
O=C(CSc1nnc(CNC(=O)c2cccs2)o1)NC1CCCC1	613	-14.4% (inactive)	10.3% (inactive)	93.1	-2.3% (inactive)	123	-0.318 (inactive)	-5e-05 (inactive)	0.00569 (inactive)	16.7% (inactive)	12.5% (inactive)
